Several values for one entry are separate records, joined by “and”; a condition that tells them apart may be missing. Identical values can stand only once. The panel holds about 83,000 compounds, 20% with a hit somewhere; the sample as a whole holds those more often.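 The endpoint reported here, percent growth, reads 100 for growth as untreated, 0 for no net growth and -100 for all cells dead.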 A number with no mark means an inactive call. Activity calls are given as the source filed them. The calls were made as follows: active = growth percent below 10; inactive = the rest.
How the values were obtained:
Assay in all cases: NCI-60 one-dose screen, 48 h (100 = growth as untreated, 0 = no growth, -100 = all killed)
Details in all cases: 10 µM unless noted
[1] = tested on: NCI-H23 lung
[2] = tested on: NCI-H226 lung
[3] = tested on: HOP-62 NSCLC
[4] = tested on: NCI-H460 lung
[5] = tested on: HOP-92 NSCLC
[6] = tested on: NCI-H522 lung
[7] = tested on: A549/ATCC NSCLC
[8] = tested on: 786-0 renal
[9] = tested on: COLO 205 colon
[10] = tested on: DU-145 prostate
[11] = tested on: K-562 leukemia
[12] = tested on: MALME-3M melanoma
[13] = tested on: MDA-MB-231 breast
[14] = tested on: RXF 393 renal
[15] = tested on: SF-268 CNS
[16] = tested on: SF-295 CNS
[17] = tested on: SF-539 CNS
[18] = tested on: UACC-257 melanoma
[19] = tested on: M14 melanoma
[20] = tested on: NCI-H322M lung

Question: Which results are given for N[C@@H](CCC(=O)CCl)C(=O)O?
Answer: growth [1]: 97.3% [20 µM]; growth [2]: 104% [20 µM]; growth [3]: 95.9% [20 µM]; growth [4]: 106% [20 µM]; growth [5]: 84.6% [20 µM]; growth [6]: 77.1% [20 µM]; growth [7]: 102% [20 µM]; growth [8]: 101% [20 µM]; growth [9]: 106% [20 µM]; growth [10]: 105% [20 µM]; growth [11]: 82.9% [20 µM]; growth [12]: 92.5% [20 µM]; growth [13]: 92.2% [20 µM]; growth [14]: 112% [20 µM]; growth [15]: 98.4% [20 µM]; growth [16]: 98.9% [20 µM]; growth [17]: 104% [20 µM]; growth [18]: 99.9% [20 µM]; growth [19]: 95.9% [20 µM]

Question: How did the growth [1] turn out when CC1(C)C2CCC1(CS(=O)(=O)O)C(=O)C2 (centres undefined) was run?
Answer: Its growth is 108% and 105%.

Question: What about the growth [2] of the same molecule?
Answer: The growth was 128% and 102%.

Question: And the growth [20]?
Answer: Its growth is 90.2% and 99.1%.

Question: What about the growth [4] of the same molecule?
Answer: The growth was 111% and 108%.

Question: What about the growth [5] of the same molecule?
Answer: Its growth is 66.9% and 99.9%.

Question: And the growth [6]?
Answer: Its growth is 95.4% and 107%.

Question: And the growth [7]?
Answer: Its growth is 96.6% and 96.8%.

Question: What about the growth [8] of the same molecule?
Answer: Its growth is 101% and 98.8%.

Question: What about the growth [9] of the same molecule?
Answer: Its growth is 92.9% and 132%.

Question: And the growth [10]?
Answer: Its growth is 109% and 125%.

Question: What about the growth [11] of the same molecule?
Answer: The growth was 99.8% and 123%.

Question: And the growth [12]?
Answer: The growth was 85.1% and 105%.

Question: And the growth [13]?
Answer: Its growth is 94.9% and 108%.

Question: What about the growth [14] of the same molecule?
Answer: The growth was 137% and 123%.

Question: What about the growth [15] of the same molecule?
Answer: The growth was 107% and 105%.

Question: And the growth [16]?
Answer: The growth was 101% and 100%.

Question: What about the growth [17] of the same molecule?
Answer: The growth was 91% and 112%.

Question: What about the growth [18] of the same molecule?
Answer: Its growth is 99.5% and 96.6%.

Question: C=CC[PH+](c1ccccc1)c1ccccc1.C=CC[PH+](c1ccccc1)c1ccccc1.[Pt+2].[S-]c1nc2ccccc2[nH]1.[S-]c1nc2ccccc2[nH]1 was tested. Which growth [1] did it give?
Answer: Its growth is -12.4% (active).

Question: What about the growth [2] of the same molecule?
Answer: The growth was -20.6% (active).

Question: What about the growth [3] of the same molecule?
Answer: Its growth is -0.445% (active).

Question: What about the growth [4] of the same molecule?
Answer: Its growth is -6.83% (active).

Question: What about the growth [5] of the same molecule?
Answer: Its growth is -44.3% (active).

Question: What about the growth [6] of the same molecule?
Answer: Its growth is -44.2% (active).

Question: And the growth [7]?
Answer: The growth was -3.29% (active).

Question: And the growth [8]?
Answer: Its growth is -4.36% (active).

Question: And the growth [9]?
Answer: The growth was -36.7% (active).

Question: What about the growth [10] of the same molecule?
Answer: Its growth is 15.1%.

Question: What about the growth [11] of the same molecule?
Answer: The growth was 4.86% (active).

Question: What about the growth [12] of the same molecule?
Answer: The growth was -72.8% (active).

Question: What about the growth [13] of the same molecule?
Answer: Its growth is -44.3% (active).

Question: And the growth [14]?
Answer: Its growth is -0.0777% (active).

Question: And the growth [15]?
Answer: Its growth is 1.83% (active).

Question: What about the growth [16] of the same molecule?
Answer: Its growth is -9.49% (active).

Question: And the growth [17]?
Answer: The growth was -28.6% (active).

Question: And the growth [18]?
Answer: Its growth is -25.7% (active).

Question: And the growth [19]?
Answer: The growth was -18.6% (active).

Question: Which growth [1] does the source give for CCC1(NC(=O)c2cc(F)c(F)c(F)c2F)C(=O)NC(=O)N(C(C)C)C1=O (centres undefined) here?
Answer: Its growth is 47%.

Question: What about the growth [2] of the same molecule?
Answer: Its growth is 139%.

Question: And the growth [3]?
Answer: Its growth is 101%.

Question: And the growth [4]?
Answer: Its growth is 99.7%.

Question: What about the growth [5] of the same molecule?
Answer: The growth was 79.9%.

Question: And the growth [6]?
Answer: The growth was -5.62% (active).

Question: What about the growth [7] of the same molecule?
Answer: The growth was 75.9%.

Question: And the growth [8]?
Answer: Its growth is 101%.

Question: And the growth [9]?
Answer: The growth was 141%.

Question: What about the growth [10] of the same molecule?
Answer: The growth was 143%.

Question: And the growth [11]?
Answer: Its growth is -26.7% (active).

Question: What about the growth [12] of the same molecule?
Answer: The growth was 90.4%.

Question: And the growth [13]?
Answer: The growth was 81.5%.

Question: What about the growth [14] of the same molecule?
Answer: The growth was 79.8%.

Question: What about the growth [15] of the same molecule?
Answer: The growth was 114%.

Question: What about the growth [16] of the same molecule?
Answer: The growth was 107%.

Question: What about the growth [17] of the same molecule?
Answer: Its growth is 97.5%.

Question: And the growth [18]?
Answer: Its growth is 70.4%.

Question: What about the growth [19] of the same molecule?
Answer: The growth was 50%.

Question: How did the growth [1] turn out when COC(=O)C1=CO[C@@H](C)[C@@H]2CN3CCc4c([nH]c5cc(OC)ccc45)[C@@H]3C[C@H]12 was run?
Answer: The growth was 95.9%.

Question: What about the growth [2] of the same molecule?
Answer: Its growth is 94.5%.

Question: What about the growth [3] of the same molecule?
Answer: Its growth is 113%.

Question: And the growth [4]?
Answer: The growth was 99.7%.

Question: What about the growth [5] of the same molecule?
Answer: The growth was 78%.

Question: And the growth [7]?
Answer: Its growth is 95.8%.

Question: What about the growth [8] of the same molecule?
Answer: Its growth is 108%.

Question: What about the growth [9] of the same molecule?
Answer: The growth was 101%.

Question: And the growth [10]?
Answer: The growth was 104%.

Question: What about the growth [11] of the same molecule?
Answer: Its growth is 97.6%.

Question: And the growth [13]?
Answer: The growth was 97.2%.

Question: And the growth [14]?
Answer: The growth was 115%.

Question: And the growth [15]?
Answer: Its growth is 98.6%.

Question: And the growth [16]?
Answer: Its growth is 117%.

Question: And the growth [17]?
Answer: Its growth is 104%.

Question: What about the growth [18] of the same molecule?
Answer: Its growth is 95.7%.

Question: What about the growth [19] of the same molecule?
Answer: The growth was 103%.

Question: O=C(O)CNCP(=O)(O)O was tested. Which growth [1] did it give?
Answer: Its growth is 107%.

Question: And the growth [2]?
Answer: Its growth is 103%.

Question: What about the growth [3] of the same molecule?
Answer: Its growth is 109%.

Question: And the growth [4]?
Answer: Its growth is 119%.

Question: And the growth [6]?
Answer: Its growth is 98.2%.

Question: What about the growth [7] of the same molecule?
Answer: The growth was 102%.

Question: And the growth [8]?
Answer: The growth was 106%.

Question: And the growth [9]?
Answer: Its growth is 119%.

Question: And the growth [10]?
Answer: The growth was 121%.

Question: What about the growth [11] of the same molecule?
Answer: The growth was 101%.

Question: And the growth [13]?
Answer: Its growth is 117%.

Question: What about the growth [14] of the same molecule?
Answer: The growth was 121%.

Question: And the growth [15]?
Answer: Its growth is 113%.

Question: And the growth [16]?
Answer: Its growth is 107%.

Question: And the growth [17]?
Answer: The growth was 115%.

Question: And the growth [18]?
Answer: Its growth is 107%.

Question: What about the growth [19] of the same molecule?
Answer: Its growth is 101%.

Source: PubChem BioAssay (NCI)
